# The other results are listed elsewhere or left out. Results filed as inconclusive are left out. A number with no mark means an inactive call. Active and inactive are the calls of the source. The call rests on the fitted dose curve.
# Target: Polyprotein P1234 (Chikungunya virus (strain S27-African prototype)) (UniProt Q8JUX6)
# Assay: Secondary cell base assay for inhibitors of NSP2Pro Chikungunya virus (CHIKV) (AID 1964100); further: nearly all actives have a fitted effect of over 70% in size
# Conditions: cell-based CHIKV nsP2 protease reporter assay; series mostly up to 51.1 µM; activity change, negative = inhibition: at the top concentration
# Source text: PI: Natalia J. Martinez Ph.D.
# National Center for Advancing Translational Sciences (NCATS),
# National Institute of Health (NIH), Rockville, Maryland
# Chikungunya virus (CHIKV) is a mosquito-borne RNA virus that has emerged as one of the most important global arboviral threats in the last decade. Although the first CHIKV vaccine has recently been FDA approved for use in healthy adults at increased risk, to date, there are no available antiviral drugs for CHIKV infection. CHIKV nsP2 protease plays a crucial role in the processing of the viral polypeptide precursor to release enzymes required for viral replication, thus making it a promising drug target for antiviral discovery. Here, we established a high-throughput pipeline to identify small molecule inhibitors of nsP2 proteolytic activity. The pipeline is composed of a suite of 1,536-well in vitro assays to support quantitative high-throughput (qHTS) screening campaigns. Specifically, we developed a fluorescence resonance energy transfer (FRET)-based assay using a fluorogenic peptide substrate encompassing an endogenous cleavage site and purified recombinant protease domain (nsP2pro). Using this assay, we interrogated ~37,000 small molecules, including those in drug repurposing libraries as well as chemically diverse and medicinal chemistry-friendly compounds. Hits were selected for follow-up validation against full-length nsP2 and an additional peptide. FRET-based 1,536-well assays for papain, hepatitis C virus NS3-4A, and human furin proteases were implemented to characterize compound selectivity. […] Novel compounds were identified to be potential nsP2 inhibitors and molecular docking analyses were performed to explain the binding mode of selected hits. In vitro antiviral activity was evaluated for a subset of compounds using a high-throughput CHIKV infection assay. To our knowledge, the pipeline presented here is unprecedented for CHIKV antiviral discovery research.
# Described herein is the secondary cell-based assay using a reporter construct. Construct cloning was produced by gene synthesis (GeneScript). The Split Nluc reporter construct was cloned into the NheI/EcoRI sites of pcDNA3.1 (+). The Nterm HiBiT (86b) and Cterm LgBiT (11S) sequences of the Split Nluc reporter were separated by a flexible loop containing the nsp3/4 cleavage site ([…]) or a flexible loop without a cleavage site (12X GlySer). nsP2pro expression construct (amino acids 220-798, accession #MT933050) was cloned into the NheI/EcoRI sites of pcDNA3.1 (+) and contained a C-terminal Flag/6xHis tag. The gene synthesis of the Split Nluc reporter and West Nile Virus (WNV) NS2B/NS3 protease expression constructs was performed by Synbio Technologies. The Split Nluc reporter construct included the N-terminal HiBiT (86b) and C-terminal LgBiT (11S) sequences, separated by a loop containing the WNV NS2B/NS3 cleavage site ([…]). The WNV NS2B/NS3 protease expression construct (amino acids 1375-1693, accession #NC_009942) contained a C-terminal Flag/6xHis tag. Both constructs were cloned into the XbaI/AgeI sites of pcDNA3.4.
# PROTOCOL TABLE (as described by Inglese J, Shamu CE and Guy RK. 2007)
# SEQUENCE No. (e.g., 1, 2, 3, etc.); […] (e.g., Cells, Incubation, Reagent, etc.); VALUE; DESCRIPTION.
# 1a; Cell Transfection; Lipofectamine 2000.
# 1b; Cell; 4 uL; Aurora 1536-well, white, tissue culture plate.
# 2; Incubation; 4 hr; 37C, 5% CO2, 95% humidity.
# 3; Compound; 20 nL; Echo 650 Liquid Handler.
# 4; Incubation; overnight; 37C, 55 CO2, 95% humidity.
# 5; Reagent; 4 uL; Nano-Glo Luciferase assay system.
# 6; Centrifugation; 2 sec.
# 7; Detection; Luminescence; ViewLux plate reader (PerkinElmer).
# NOTES (numbers refer to sequence numbers above).
# 1a. […]
# On the % scale 0 is the no-effect control and ±100 the full control effect; potency means the concentration at half of the fitted maximal effect.
SMILES,"activity change, negative = inhibition",Potency
CC1=C(/C=C/C(C)=C/C=C/C(C)=C/C=C/C=C(C)/C=C/C=C(C)/C=C/C2=C(C)CCCC2(C)C)C(C)(C)CCC1,-2.28%,
C[C@@H]1C[C@@H](O)[C@@]23CO[C@]2(CO)C[C@@H](O)CC3[C@@]12CC(c1ccoc1)OC2=O (some centres undefined),-7.47% [at 33.5 µM],
Cn1nnnc1Sc1ncnc2n[nH]c(-c3cccc(S(C)(=O)=O)c3)c12,,11.2 µM (active)
Oc1ccc(OC2CCCCO2)cc1 (centres undefined),-6.43%,
CC(=O)N[C@@H](C(=O)O[C@H]1CCC(C)(C)[C@@H]2CCC3=C(COC3=O)[C@@]12C)C(C)C,8.89% [at 33.5 µM],
C[C@@H]1O[C@@H](O[C@@H]2[C@@H](O)[C@H](OCCc3ccc(O)c(O)c3)O[C@H](CO[C@@H]3O[C@H](CO)[C@@H](O)[C@H](O)[C@H]3O)[C@H]2OC(=O)/C=C/c2ccc(O)c(O)c2)[C@H](O)[C@H](O)[C@H]1O,6.92%,
Cc1cc(C)cc(NC(=O)CSc2oc(-c3ccccc3)nc2S(=O)(=O)c2ccc(Cl)cc2)c1,167%,
Cc1ccc(N[S+](=O)([O-])c2cc3c(cc2N[C@@H](C)CO)NC(=O)CC3)cc1N[C@@H](C)CO,0.443%,
CCc1ccccc1NC(=O)c1cnn(-c2ccc(F)cc2)c1C1CCNCC1,1.05%,
COC([CH2][Hg])CNC(=O)c1ccccc1OCC(=O)O (centres undefined),-12.4%,
CCOc1ccc(NC(=O)c2c(NC(=O)Cc3ccccc3)sc3c2CCCCC3)cc1,31.1%,
CO[C@]1(NC(=O)CSC(F)F)C(=O)N2C(C(=O)O)=C(CSc3nnnn3CCO)CO[C@H]21,-3.23%,
CCOc1ccc(NC(=O)c2c(NC(=O)Cc3ccccc3)sc3c2CCC(C)C3)cc1 (centres undefined),-16.6%,
CCC(C)C(=O)OC1C(C)C2(O)C(C=C(CO)CC3(O)C(=O)C(C)=CC32)C2C(C)(C)C12OC(=O)C(C)C (centres undefined),273% [at 17.6 µM],
Cc1c(S(=O)(=O)O)oc2c1C(=O)C(=O)c1c-2ccc2c1CCCC2(C)C,-3.37%,
C=CC(=O)c1ccc2ccccc2c1,-6.82%,
CCOc1ccc(N(Cc2ccccc2)C(=O)c2nc(S(C)(=O)=O)ncc2Cl)cc1,,2.31 µM (active)
C=Cc1c(C)c2cc3nc(cc4[nH]c(cc5nc(cc1[nH]2)C(C)=C5CCC(=O)O)c(CCC(=O)OC)c4C)[C@@]1(C)C3=CC=C(C(=O)OC)[C@H]1C(=O)OC,7.15%,
C[C@@H]1[C@H](O)[C@@H]2OC(=O)C3=C2[C@H](CCC3)[C@@]12C[C@@H](c1ccoc1)OC2=O,13.6% [at 33.5 µM],

# Source: PubChem BioAssay (NCATS)
